Assay outcomes as filed in PubChem.
A selection: hits, their analogues and other compounds. The true share with any hit is near 2.2%.
PHOSPHO1 block: blocks human PHOSPHO1 phosphatase activity | recombinant PHOSPHO1, absorbance phosphatase assay | inhibition, % at 13.3 µM | actives 1.1% (n = 290,000); in the data active = inhibition above about 60%
Target sequence (Q8TCT1 whole entry, looked up): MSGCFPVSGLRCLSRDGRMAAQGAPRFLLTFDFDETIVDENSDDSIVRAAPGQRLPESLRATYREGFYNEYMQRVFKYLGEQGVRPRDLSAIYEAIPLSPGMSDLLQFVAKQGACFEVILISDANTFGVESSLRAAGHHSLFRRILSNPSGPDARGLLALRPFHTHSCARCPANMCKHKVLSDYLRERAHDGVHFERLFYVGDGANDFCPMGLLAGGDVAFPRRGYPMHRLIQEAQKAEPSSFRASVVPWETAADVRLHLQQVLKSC
HDAC3 inhib: human HDAC3 inhibition | inhibition, % at 8.3 µM | recombinant HDAC3, fluorogenic peptide/trypsin coupled, fluorescence | AID 2718 | actives 0.15% (n = 320,000); in the data active = inhibition above about 26%, passing the limit was not always enough; inconclusive = no clear call, values can overlap the other calls
GASC-1 inh: inhibitors of human GASC-1 (JMJD2C) demethylase; Q9H3R0; inhibition, % at 2.35 µM; actives 0.069% (n = 330,000); GST-JMJD2C(1-420) H3K9me3 demethylation, DELFIA europium; AID 2099;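 active = more than half of a compound's replicate wells show inhibition beyond 50%, single wells judged on their own value; inconclusive = some, but no more than half, of replicates pass 50% inhibition; inactive = no replicate passes 50% inhibition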;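 note: signal counts dimethyl H3K9 product captured on neutravidin plate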
PvdQ acylase: P. aeruginosa PvdQ acylase inhibition. AID 488965. purified PvdQ acylase, fluorescence plate reader. actives 0.063% (n = 340,000). inhibition, % at 10 µM; in the data active = inhibition above about 30%, passing the limit was not always enough; inconclusive = no clear call, values can overlap the other calls
Mot1-301 SUMO: blocks SUMOylation pathway, rescuing yeast Mot1-301 growth | actives 1% (n = 320,000) | S. cerevisiae Mot1-301 growth rescue, ATP luminescence, 38.5C; percent above DMSO median, 100 means doubled | growth rescue, % at 18.8 µM;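 active = every valid replicate shows activation above 250% relative to neutral control wells; inactive = the rest, any valid replicate at or below 250%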
p-CIP stab down: compounds decreasing mouse p/CIP protein stability; Q05BA5; F442A p/CIP-EGFP cells, EGFP fluorescence, 16 h; decrease of EGFP signal, % at 10 µM; actives 0.01% (n = 290,000); AID 1984;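 active = EGFP signal decrease of at least 30% at 10 µM or well 3 SD below plate mean, unless failing retest; inactive = the rest, including hits failing retest or dose response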
Mot1 SUMO dose: yeast SUMO pathway inhibition in dose response; 2,300 tested, under 10 active; shares compounds with Mot1-301 SUMO; AID 493004; S. cerevisiae Mot1-301 galactose growth, ATP luminescence, 24 h; -100 = growth of slx-deleted rescue strain; growth activity, percent, % at 42 µM;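 active = Signal drops as the depositor expects, and the fitted half-maximal dose is no more than ten times the top valid tested dose; inconclusive = Poor fit, or a flat curve whose signal drops by 30% to 70%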;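 note: more negative values mean stronger growth rescue toward the control strain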
Hits are given with their value; n = inactive; u = inconclusive; x = no result given; + = active, no number; ! = not confirmed by another sample.

SMILES	PHOSPHO1 block	HDAC3 inhib	GASC-1 inh	PvdQ acylase	Mot1-301 SUMO	p-CIP stab down	Mot1 SUMO dose
OC(COCc1cccs1)CN1CCCCCC1 (stereo not drawn)	n	n	n	n	+	n	n
N#Cc1ccc(Oc2ccc(C#N)c(C#N)c2)cc1C#N	x	x	x	n	x	x	x
O=C(c1ccccc1)c1coc2c1C(=O)c1ccccc1C2=O	n	n	n	n	n	n	x
O=[N+]([O-])c1cccc(-c2nc3ccc([N+](=O)[O-])cc3[nH]2)c1	n	n	n	n	359	n	n
CCSC1=C(C#N)C(c2ccc(OC)c(OC)c2)CC(=O)N1 (stereo not drawn)	n	n	n	n	n	n	x
Cc1cnc(=O)[nH]c1SCC(=O)c1ccc(F)cc1	n	n	n	n	436.5	n	n
COc1cc(-c2nnc3sc(C4CCCCC4)nn23)cc(OC)c1OC	n	n	n	n	x	n	x
Cc1ccc(S(=O)(=O)/N=C2\C=C(NS(=O)(=O)c3ccccc3)C(=O)c3ccccc32)c(C)c1	x	x	x	n	x	x	x
O=C(COC(=O)CCCC1=NS(=O)(=O)c2ccccc2N1)Nc1ccccc1	n	n	n	n	n	n	x
CCc1ccc(OC(C)C(=O)Nc2ccc(S(=O)(=O)Nc3nccs3)cc2)cc1 (stereo not drawn)	n	n	n	n	n	n	x
O=C(c1cc(N2C(=O)C3C4CCC(C4)C3C2=O)ccc1Cl)N1CCN(c2ccccc2)CC1 (stereo not drawn)	n	n	n	n	+	n	n
COc1cc(C(=O)NCCC2=CCCCC2)ccc1OC1CCN(C(C)=O)CC1	n	n	n	n	547	n	n
Cc1ccc(-n2nnnc2C(Cl)(Cl)c2nnnn2-c2ccc(C)cc2)cc1	n	n	n	n	+	n	n
O=C(Nc1ccc(Cl)cc1)C1=Cc2ccccc2OC1	n	n	n	n	594	n	n
CC(C)(C)C(=O)NC1CCN(CC(=O)Nc2ccc3c(c2)OCO3)CC1	n	n	n	n	490	n	n
O=C(COc1ccccc1)Nc1ccc(OC(F)(F)C(F)F)c(NC(=O)COc2ccccc2)c1	n	n	n	n	961	n	n
CC(C)c1ccc(S(=O)(=O)/N=C2/C=C(Sc3ncn[nH]3)C(=O)c3ccccc32)cc1	n	n	n	n	n	n	x
CCn1c(-c2ccc(C(C)(C)C)cc2)n[nH]c1=S	n	n	n	n	n	n	x
COc1ccccc1NC(=O)c1ccc(-n2ccnc2)c([N+](=O)[O-])c1	n	n	n	n	513	n	n
O=C(CCC(=O)N1CCCC1)Nc1ccc(Cl)c(Cl)c1	n	n	n	n	n	n	x
c1ccc(COc2ccccc2CNc2nn[nH]n2)cc1	n	n	n	n	n	n	x
Cc1ccc(N(CC(=O)NCCc2ccc(Cl)cc2)S(=O)(=O)c2c(C)noc2C)cc1	n	n	n	n	510	n	n
Cc1ccc2cc(CCNC(=O)c3cccc([N+](=O)[O-])c3)c(=O)[nH]c2c1C	n	n	n	n	n	n	x
Cc1ccnc(NC(=O)CNC(=O)c2ccc(Br)o2)c1	x	n	n	n	492.9	x	n
COCC(=O)n1nc(-c2ccccc2)nc1NCc1ccc(N(C)C)cc1	n	n	n	n	862.2	n	n
SMILES	PHOSPHO1 block	HDAC3 inhib	GASC-1 inh	PvdQ acylase	Mot1-301 SUMO	p-CIP stab down	Mot1 SUMO dose
O=C(CC12CC3CC(CC(C3)C1)C2)NC1CC1	x	n	n	n	n	x	x
CSc1cc(C)c(OCC(=O)Nc2c(C)nn(C)c2C)c(C)c1	n	n	n	n	385	n	n
CCOC(=O)c1cnc2ccc(Cl)cc2c1N1CCN(C)CC1	n	n	n	n	616	n	n
COc1c(Cl)cc(Cl)cc1/C=C/C(=O)c1ccc(NC(=O)c2cccs2)cc1	n	n	n	n	n	n	x
O=C(/C=C/c1cn(-c2ccccc2)nc1-c1cccnc1)N1CCCC1	n	x	n	n	x	n	x
COC(CNC(=O)c1cn(C)c2ccc(S(=O)(=O)N3CCOCC3)cc2c1=O)OC	n	n	n	n	606.0	n	n
C[C@H](CO)N1C[C@H](C)[C@@H](CN(C)C)Oc2c(NC(=O)Cc3ccccc3)cccc2C1=O	x	x	x	n	x	x	x
CC1CCN(S(=O)(=O)c2ccc(C(=O)Nc3nnc(C4=COCCO4)o3)cc2)CC1	n	x	n	n	n	n	x
CCOC(=O)c1cnc2c(OC)cccc2c1N1CCN(c2ccccc2OC)CC1	n	n	n	n	+	n	n
Cn1nnnc1SCC(=O)Nc1nc2c(F)c(F)c(F)cc2s1	x	n	n	n	n	x	x
Fc1ccc(CN(Cc2ccccc2)C(c2cccs2)c2nnnn2C2CCCCC2)cc1 (stereo not drawn)	n	n	n	n	n	n	x
Cc1[nH]c2ccccc2c1/C=N/NC(=O)c1cccc(Br)c1	x	n	n	n	497	n	n
C(=N\n1cnnc1)/c1cccc(Oc2ccccc2)c1	n	n	n	n	n	n	x
C/C(=N/NC(=O)CNC(=O)Cc1ccc(Cl)cc1)c1ccco1	n	n	n	x	n	n	x
CCOc1cc(/C=N/NC(=O)C(=O)N/N=C/c2ccc(O)c(OCC)c2)ccc1O	n	n	n	n	767.7	n	n
C=CC[C@@H](CC(=O)N(CCO)Cc1ccccc1)C(=O)N[C@H](COC(=O)[C@@H](CC=C)CC(=O)OC(C)(C)C)Cc1ccccc1	x	x	x	n	x	x	x
COC(=O)C(NC(C)=O)(Nc1nc2ccc(S(C)(=O)=O)cc2s1)C(F)(F)F (stereo not drawn)	n	n	n	n	+	n	n
COc1ccc(-c2cc(=O)c3cc(O)ccc3o2)cc1	n	n	u	n	554	n	n
O=C(Nc1ccnn1C1CCN(Cc2cc3ccccc3[nH]2)CC1)C1CCOC1 (stereo not drawn)	n	n	n	n	n	n	x
COc1ccc(-n2c(CNC(=O)c3cc(OC)c(OC)c(OC)c3)n[nH]c2=S)cc1	n	n	n	n	n	n	x
COc1ccc(NC(=O)c2ccc(S(=O)(=O)N(C)c3ccccc3)cc2)cn1	n	x	n	n	+	n	n
COc1ccc2c(CC(=O)Nc3ccc(OC)c(NS(=O)(=O)c4ccc(F)cc4)c3)coc2c1	n	n	n	n	560	n	n
O=C(NNC(=O)C1CCN(S(=O)(=O)c2c(Cl)cccc2Cl)CC1)c1ccccc1O	x	n	n	n	n	x	x
Cc1cc(-c2nnc3sc(C4CCCCC4)nn23)n[nH]1	n	n	n	n	691	n	n
CC(=O)Nc1ccc(S(=O)(=O)Nc2ccc3c(c2)C(=O)OC3)cc1	n	n	n	x	704	n	n
CCc1ccc(NC(=O)CN2C(=O)C(=O)N(Cc3ccccc3)C2=O)cc1	n	n	n	x	n	n	x
